Test results taken from PubChem BioAssay AID1159580 (chemical genetic matrix, 2015).
Hit rate of the full screen: of about 5,500 compounds, about 2,000 (36%) were called active. About 18% were inconclusive and are not listed. No stated cut-off is given here; in the data, active means normalized growth mostly below about 0.91 (no sharp cut-off); inconclusive means no clear call, values can overlap the other calls; inactive means mostly above about 0.92. The list shows a part of the results.

Test: chemical genetic growth profiling, strain panel (AID 1159580);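 further: tested at 20 µM; growth read once vehicle control cultures reached saturation at 30 °C; 1 = growth at the plate median or of vehicle wells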
Conditions: growth OD
[1] = S. cerevisiae deletion strains, locus YDL101C, strain DUN1, stronger effect = lower value
[2] = S. cerevisiae deletion strains, locus YHR030C, strain SLT2, stronger effect = lower value
[3] = S. cerevisiae deletion strains, locus YHR079C, strain IRE1, stronger effect = lower value
[4] = S. cerevisiae deletion strains, locus YJL095W, strain BCK1, stronger effect = lower value
[5] = S. cerevisiae deletion strains, locus YJR066W, strain TOR1, stronger effect = lower value
[6] = S. cerevisiae deletion strains, locus YLR113W, strain HOG1, stronger effect = lower value
[7] = S. cerevisiae deletion strains, locus YNL183C, strain NPR1, stronger effect = lower value
[8] = S. cerevisiae deletion strains, locus YOR231W, strain MKK1, stronger effect = lower value
[9] = S. cerevisiae deletion strains, locus YPL256C, strain CLN2, stronger effect = lower value

Measured: normalized growth

c1ccc(Sc2c(-c3ccccc3)nc3ccccn23)cc1
active: S. cerevisiae deletion strains, locus YAL013W, strain DEP1, stronger effect = lower value 0.895 | S. cerevisiae deletion strains, locus YBR229C, strain ROT2, stronger effect = lower value 0.9 | S. cerevisiae deletion strains, locus YCL061C, strain MRC1, stronger effect = lower value 0.906 | S. cerevisiae deletion strains, locus YEL061C, strain CIN8, stronger effect = lower value 0.869 | S. cerevisiae deletion strains, locus YGR078C, strain PAC10, stronger effect = lower value 0.884 | [2] 0.193 | S. cerevisiae deletion strains, locus YJR075W, strain HOC1, stronger effect = lower value 0.833 | S. cerevisiae deletion strains, locus YKL190W, strain CNB1, stronger effect = lower value 0.79 | S. cerevisiae deletion strains, locus YLR039C, strain RIC1, stronger effect = lower value 0.657 | S. cerevisiae deletion strains, locus YLR058C, strain SHM2 (second series), stronger effect = lower value 0.899 | S. cerevisiae deletion strains, locus YLR085C, strain ARP6, stronger effect = lower value 0.275 | S. cerevisiae deletion strains, locus YLR262C, strain YPT6, stronger effect = lower value 0.78 | S. cerevisiae deletion strains, locus YMR219W, strain ESC1, stronger effect = lower value 0.897 | S. cerevisiae deletion strains, locus YNL298W, strain CLA4 (second series), stronger effect = lower value 0.781 | S. cerevisiae deletion strains, locus YNL322C, strain KRE1, stronger effect = lower value 0.915 | S. cerevisiae deletion strains, locus YNR030W, strain Alg12, stronger effect = lower value 0.714 | S. cerevisiae deletion strains, locus YPL055C, strain LGE1, stronger effect = lower value 0.725 | S. cerevisiae deletion strains, locus YPL241C, strain CIN2, stronger effect = lower value 0.692 | S. cerevisiae deletion strains, locus YPR135W, strain CTF4, stronger effect = lower value 0.431
inactive: [1] 0.929 | S. cerevisiae deletion strains, locus YDR150W, strain NUM1, stronger effect = lower value 0.8 | S. cerevisiae deletion strains, locus YHR087W, strain rtc3, stronger effect = lower value 0.921 | S. cerevisiae deletion strains, locus YJR043C, strain POL32, stronger effect = lower value 0.93 | S. cerevisiae deletion strains, locus YML094W, strain GIM5, stronger effect = lower value 0.886 | S. cerevisiae deletion strains, locus YNL153C, strain GIM3, stronger effect = lower value 0.931 | S. cerevisiae strains, strain wild type, stronger effect = lower value 0.92

COc1ccc(C2CC(c3ccccc3)=Nc3ccccc3S2)cc1OC (stereo not given)
inactive: S. cerevisiae deletion strains, locus YAR019C, strain CDC15, stronger effect = lower value 0.969 | S. cerevisiae deletion strains, locus YBL105C, strain PKC1, stronger effect = lower value 0.962 | S. cerevisiae deletion strains, locus YBR135W, strain CKS1, stronger effect = lower value 0.974 | S. cerevisiae deletion strains, locus YBR136W, strain MEC1, stronger effect = lower value 0.947 | S. cerevisiae deletion strains, locus YBR160W, strain CDC28, stronger effect = lower value 0.975 | S. cerevisiae deletion strains, locus YDL017W, strain CDC7, stronger effect = lower value 0.965 | S. cerevisiae deletion strains, locus YDL028C, strain MPS1, stronger effect = lower value 0.975 | [1] 0.965 | S. cerevisiae deletion strains, locus YDL108W, strain KIN28, stronger effect = lower value 0.976 | S. cerevisiae deletion strains, locus YDL132W, strain cdc53, stronger effect = lower value 0.975 | S. cerevisiae deletion strains, locus YDL214C, strain PRR2, stronger effect = lower value 0.936 | S. cerevisiae deletion strains, locus YDR052C, strain DBF4, stronger effect = lower value 0.97 | S. cerevisiae deletion strains, locus YDR054C, strain cdc34, stronger effect = lower value 0.958 | S. cerevisiae deletion strains, locus YDR226W, strain ADK1, stronger effect = lower value 0.967 | S. cerevisiae deletion strains, locus YDR477W, strain SNF1, stronger effect = lower value 0.949 | S. cerevisiae deletion strains, locus YER123W, strain YCK3, stronger effect = lower value 0.939 | S. cerevisiae deletion strains, locus YER133W, strain GLC7, stronger effect = lower value 0.952 | S. cerevisiae deletion strains, locus YFL009W, strain cdc4, stronger effect = lower value 0.973 | S. cerevisiae deletion strains, locus YFL029C, strain CAK1, stronger effect = lower value 0.945 | S. cerevisiae deletion strains, locus YFR003C, strain YPI1, stronger effect = lower value 0.961 | S. cerevisiae deletion strains, locus YFR019W, strain FAB1, stronger effect = lower value 0.967 | S. cerevisiae deletion strains, locus YFR028C, strain CDC14, stronger effect = lower value 0.961 | S. cerevisiae deletion strains, locus YGR040W, strain KSS1, stronger effect = lower value 0.94 | S. cerevisiae deletion strains, locus YGR052W, strain FMP48, stronger effect = lower value 1.02 | S. cerevisiae deletion strains, locus YGR092W, strain DBF2, stronger effect = lower value 0.935 | [2] 0.887 | [3] 0.914 | S. cerevisiae deletion strains, locus YHR082C, strain KSP1, stronger effect = lower value 0.975 | S. cerevisiae deletion strains, locus YHR205W, strain SCH9, stronger effect = lower value 0.934 | S. cerevisiae deletion strains, locus YIL147C, strain SLN1, stronger effect = lower value 0.959 | [4] 0.941 | S. cerevisiae deletion strains, locus YJL128C, strain PBS2, stronger effect = lower value 0.943 | S. cerevisiae deletion strains, locus YJL157C, strain FAR1, stronger effect = lower value 0.968 | S. cerevisiae deletion strains, locus YJR016C, strain ILV3, stronger effect = lower value 0.966 | S. cerevisiae deletion strains, locus YJR066W, strain TOR1 (second series), stronger effect = lower value 0.901 | [5] 0.938 | S. cerevisiae deletion strains, locus YKL048C, strain ELM1, stronger effect = lower value 0.968 | S. cerevisiae deletion strains, locus YKL067W, strain YNK1, stronger effect = lower value 0.956 | S. cerevisiae deletion strains, locus YKL101W, strain HSL1, stronger effect = lower value 0.927 | S. cerevisiae deletion strains, locus YKL193C, strain SDS22, stronger effect = lower value 0.976 | S. cerevisiae deletion strains, locus YKL203C, strain TOR2, stronger effect = lower value 0.965 | [6] 0.889 | S. cerevisiae deletion strains, locus YLR133W, strain CKI1, stronger effect = lower value 0.948 | S. cerevisiae deletion strains, locus YLR403W, strain SFP1, stronger effect = lower value 0.929 | S. cerevisiae deletion strains, locus YML070W, strain DAK1, stronger effect = lower value 0.949 | S. cerevisiae deletion strains, locus YMR001C, strain CDC5, stronger effect = lower value 0.969 | S. cerevisiae deletion strains, locus YMR205C, strain PFK2 (second series), stronger effect = lower value 0.95 | S. cerevisiae deletion strains, locus YMR277W, strain FCP1, stronger effect = lower value 0.97 | S. cerevisiae deletion strains, locus YNL006W, strain LST8, stronger effect = lower value 0.988 | S. cerevisiae deletion strains, locus YNL020C, strain ARK1, stronger effect = lower value 0.939 | S. cerevisiae deletion strains, locus YNL161W, strain CBK1, stronger effect = lower value 0.962 | [7] 0.939 | S. cerevisiae deletion strains, locus YNL207W, strain RIO2, stronger effect = lower value 0.97 | S. cerevisiae deletion strains, locus YNL222W, strain SSU72, stronger effect = lower value 0.968 | S. cerevisiae deletion strains, locus YNL307C, strain MCK1 (second series), stronger effect = lower value 0.974 | S. cerevisiae deletion strains, locus YOL078W, strain AVO1, stronger effect = lower value 0.975 | S. cerevisiae deletion strains, locus YOL136C, strain PFK27, stronger effect = lower value 0.946 | S. cerevisiae deletion strains, locus YOR061W, strain CKA2, stronger effect = lower value 0.94 | S. cerevisiae deletion strains, locus YOR119C, strain RIO1, stronger effect = lower value 0.949 | [8] 0.918 | S. cerevisiae deletion strains, locus YOR329C, strain SCD5, stronger effect = lower value 0.97 | S. cerevisiae deletion strains, locus YPL031C, strain PHO85, stronger effect = lower value 0.932 | S. cerevisiae deletion strains, locus YPL153C, strain RAD53, stronger effect = lower value 0.958 | S. cerevisiae deletion strains, locus YPL204W, strain HRR25, stronger effect = lower value 0.948 | S. cerevisiae deletion strains, locus YPL209C, strain IPL1, stronger effect = lower value 0.975 | [9] 0.879 | S. cerevisiae deletion strains, locus YPR025C, strain CCL1, stronger effect = lower value 0.966 | S. cerevisiae deletion strains, locus YPR106W, strain ISR1, stronger effect = lower value 0.971 | S. cerevisiae deletion strains, locus YPR111W, strain DBF20, stronger effect = lower value 0.97 | S. cerevisiae deletion strains, strain NNK1, stronger effect = lower value 0.958 | S. cerevisiae deletion strains, strain TSCII, stronger effect = lower value 0.965

Cc1ncc(C[n+]2csc(CCO)c2C)c(=O)[nH]1
inactive: [2] 1.04 | [3] 1.05 | [4] 0.991 | [5] 0.984 | [6] 0.979 | [7] 0.976 | [8] 1.03 | [9] 1.05
